Screens deposited in PubChem by National Center for Advancing Translational Sciences (NCATS).
Rows were chosen to be rich in hits. Some 2.4% of all compounds tested hit in one or more screens of this group.
AmpC inh no det – inhibitors of E. coli AmpC beta-lactamase without detergent. P00811. AmpC nitrocefin hydrolysis, absorbance 480 nm, no detergent. Potency, µM (series often up to 28.7 µM), inactives show at the top dose activity change, negative = inhibition. actives 1.8% (n = 71,000). AID 585; note: % of control where 0% means no effect
Target sequence (P00811 whole entry, looked up): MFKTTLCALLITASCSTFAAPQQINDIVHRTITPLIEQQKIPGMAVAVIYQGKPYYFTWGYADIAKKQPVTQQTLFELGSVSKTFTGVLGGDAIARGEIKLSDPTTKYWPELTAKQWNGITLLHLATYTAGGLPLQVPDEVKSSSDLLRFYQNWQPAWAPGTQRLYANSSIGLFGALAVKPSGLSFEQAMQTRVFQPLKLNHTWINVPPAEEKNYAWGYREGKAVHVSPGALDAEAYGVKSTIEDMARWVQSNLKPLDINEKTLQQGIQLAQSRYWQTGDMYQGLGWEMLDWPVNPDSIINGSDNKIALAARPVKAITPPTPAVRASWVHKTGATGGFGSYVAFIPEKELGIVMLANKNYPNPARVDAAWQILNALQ
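AmpC in 20 mM phosphate buffer pH 7.0 was preincubated 15 min at room temperature with compounds. Nitrocefin (800 uM stock) was then added and hydrolysis followed at 480 nm every 20 s for 4 min.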
Prx2 Sm inh – inhibitors of Schistosoma mansoni peroxiredoxin 2; S. mansoni Prx2 activity coupled to TGR/GSH (TGR is thioredoxin glutathione reductase), NADPH fluorescence loss, qHTS; Potency, µM; actives 0.07% (n = 65,000)
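Prx2 inhibition was measured as reduced NADPH consumption when electrons flowed from NADPH through TGR and glutathione to Prx2 and H2O2. Plates were read kinetically over 8 min; enzyme reagents were held at 4 deg C during dispensing.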
AmpC inh det – inhibitors of E. coli AmpC beta-lactamase with detergent. P00811. purified AmpC, nitrocefin hydrolysis with detergent. Potency, µM (top dose mostly 28.7 µM), without a hit: at the top dose activity change, negative = inhibition. actives 0.09% (n = 71,000). AID 584; active = well fitted curve in the direction sought with a large enough effect; inconclusive = small, poorly fitted or top-dose-only effect; note: % is set by controls: 0 for no effect and ±100 for the full control effect
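E. coli AmpC (5.3 nM) in 20 mM phosphate pH 7.0 with 0.01% Triton X-100, preincubated 15 min RT with compound; nitrocefin (2 uL of 800 uM stock) hydrolysis followed by 480 nm absorbance every 20 s over 4 min.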
LT uptake inh – blocks cellular internalization of anthrax lethal toxin. Cells, anthrax lethal toxin internalization, FRET ratio (460/530). Potency, µM (doses to about 40 µM), inactives show at the highest dose activity change, negative = inhibition, usual class: inhibitors. actives 0.67% (n = 70,000); note: % is set by controls: 0 for no effect and ±100 for the full control effect; nearly all actives have a fitted effect of over 50% in size
The depositor's hits bear a star; ? = inconclusive; . = not tested or not shown; [ ] = dose if it differs, or a comment. Unless noted, calls come from the whole dose curve. Potency is the fitted concentration of half-maximal effect.

SMILES	AmpC inh no det	Prx2 Sm inh	AmpC inh det	LT uptake inh
CCC(=O)c1ccc(OCC(O)CN2CCOCC2)cc1 (configuration not stated)	17.0%	>57	-3.3%	2.9%
Cc1noc(/C=C/N(C)C)c1S(=O)(=O)N1CCc2ccccc21	3.98µM*[single pt active]	>57	16.2%	?
Cc1oc(-c2ccc(Cl)cc2)nc1CN1CCC(C(=O)NCCCN2CCCC2=O)CC1	93.1%	>57	12.0%	-4.7%
N#[N+]c1ccc(Nc2ccccc2)cc1	7.5%[5.75 µM]	>57	-3.9%[5.75 µM]	7.3%[8 µM]
C[C@@H]1[C@H]2CC[C@@H]3[C@@H]4CC=C5C[C@@H](N(C)C)CC[C@]5(C)[C@@H]4CC[C@@]32CN1C	12.7%[12.8 µM]	>57	-1.3%[12.8 µM]	3.98µM*
COc1ccccc1C(=O)N(Cc1ccco1)C1CCS(=O)(=O)C1 (configuration not stated)	8.1%	>57	14.7%	3.4%
N[C@H](Cc1ccc2oc3cc(=O)c4ccccc4c-3nc2c1)C(=O)O	-6.0%[5.75 µM]	>57	-2.8%[5.75 µM]	5.8%[8 µM]
COc1cc(C(=O)N(CCc2ccccc2)C2CC3CCC(C2)N3C)cc(OC)c1OC (configuration not stated)	-9.8%	>57	-4.0%	-13.2%
CCOC(=O)N/N=C1/C[C@@H](O)[C@@H](O)[C@@H]2[C@@H]3C(=O)N(Cc4ccc5c(c4)OCO5)C(=O)[C@H]3CC[C@H]12	.	.	.	2.0%[8 µM]
COc1cc2c(=O)n(CC3CCCO3)c(=O)n(CC(=O)Nc3ccc(F)cc3F)c2cc1OC (configuration not stated)	3.98µM*[single pt active]	>57	15.7%	9.7%
CC1Cc2c(COc3ccccc3)nc3c(c2CO1)CN(CCOc1ccccc1)CC3 (configuration not stated)	.	.	.	-5.6%[8 µM]
COC(=O)CN1C(=O)COc2ccc(Cl)cc21	3.98µM*[single pt active]	>57	16.7%	3.3%
Cc1ccnc(NC2c3ccccc3C(=O)N2Cc2ccccc2Cl)c1 (configuration not stated)	3.98µM*[single pt active]	>57	12.5%	-5.8%
CC1(C)Cc2c(c(N3CCOCC3)nc3sc(C(=O)N4CCCCC4)c(N)c23)CO1	3.98µM*[single pt active]	>57	25.1%	-10.3%
Cc1ccccc1NC(=O)CN1C(=O)COc2ccc(Cl)cc21	1.7%	>57	12.0%	10µM*
CCOc1ccc(C2CC(c3ccc(F)cc3)Nc3nc(N)nn32)cc1 (configuration not stated)	36.1%	>57	12.5%	6.4%
O=S(=O)(O)/C(=C\c1ccccc1)c1ccccc1 (tested in a mixture with another compound)	9.3%[5.75 µM]	>57	-4.3%[5.75 µM]	1.2%[8 µM]
CC(C)(C)NC[C@H](O)c1ccccc1Cl	-9.3%	>57	-1.8%	2.5%
O=C(Nc1nccs1)C1(S(=O)(=O)c2ccc(Cl)cc2)CC1	4.3%	>57	-3.2%	8.3%
CC(=O)OC[C@@H]1O[C@H](CCO/N=C(\C)CCC(=O)OC[C@@H]2O[C@H](C#Cc3ccccc3)C=C[C@@H]2Oc2ccc(C)cc2)C=C[C@@H]1OC(C)=O	.	.	.	1.8%[8 µM]
CCCCOC(=O)C1[C@H]2C(=O)N(CCc3ccccc3)C[C@]23C=C[C@H]1O3 (some centres not stated)	17.1%	>57	-1.0%	12.2%
CN(Cc1ccccc1)C(=O)CCS(=O)(=O)c1ccc2c(c1)n(C)c(=O)c(=O)n2C	3.98µM*[single pt active]	>57	13.7%	?
O=C(c1cccc(F)c1)N1CCC2(CC1)CN(c1ccc(-c3ccccc3)cc1)C2	3.4%	>57	0.3%	-4.7%
COc1ccc(-c2nc(CS(=O)CC(=O)N3CCCC3)c(C)o2)cc1 (configuration not stated)	3.98µM*[single pt active]	>57	14.1%	15.0%
Oc1ccc([C@@H]2CNCc3sccc32)cc1O	-7.8%	>57	-4.5%	0.0%
SMILES	AmpC inh no det	Prx2 Sm inh	AmpC inh det	LT uptake inh
CC(C)COC(=O)c1nnsc1NC(=O)Nc1ccccc1	15.8µM*[single pt active]	>57	-1.7%	-27.4%
O[C@@H]1CC[C@H]2Cc3ccccc3N=C21	-4.6%	>25.6	1.8%	18.5%
CCOC(=O)OCC1OC(c2ccccc2)C=CC1Oc1ccc2oc(=O)cc(C)c2c1 (configuration not stated)	.	.	.	-1.7%[8 µM]
CC1=CC(C)(C)N(C(=O)CN2C(=O)c3ccccc3C2=O)c2ccccc21	47.4%	.	-3.9%	6.31µM*
C=C(C)COc1ccc(-c2n[nH]c(C)c2Oc2ccccc2OC)c(O)c1	-15.9%	>57	6.3%	10µM*
COc1ccc(C(=O)[C@H]2[C@H]3[C@@H](C(=O)[C@@H]4OC[C@H]3O4)[C@H]3C=Cc4ccccc4N32)c(OC)c1	123.9%	>57	-0.3%	?
O=C(O)/C(=C\c1ccc(O)cc1)c1cccc2ccccc12	3.6%[5.75 µM]	>11.4	-3.4%[5.75 µM]	9.2%[8 µM]
Cc1nc2ccc(S(=O)(=O)NC(C(=O)N3CCCC3)C(C)C)cc2s1 (configuration not stated)	3.98µM*[single pt active]	>57	10.3%	0.1%
Fc1cccc2sc(Nc3nnc(-c4ccccc4)o3)nc12	12.6µM*[single pt active]	>57	-1.2%	-2.1%
